MBD2 DNA inh: blocks human MBD2 binding to methylated DNA; Q9UBB5; TR-FRET, MBD2 binding to methylated oligonucleotide; actives 0.31% (n = 370,000); AID 686964; inhibition, % at 4.4 µM; in the data active means inhibition above about 13%
Target sequence (Q9UBB5 whole entry, looked up): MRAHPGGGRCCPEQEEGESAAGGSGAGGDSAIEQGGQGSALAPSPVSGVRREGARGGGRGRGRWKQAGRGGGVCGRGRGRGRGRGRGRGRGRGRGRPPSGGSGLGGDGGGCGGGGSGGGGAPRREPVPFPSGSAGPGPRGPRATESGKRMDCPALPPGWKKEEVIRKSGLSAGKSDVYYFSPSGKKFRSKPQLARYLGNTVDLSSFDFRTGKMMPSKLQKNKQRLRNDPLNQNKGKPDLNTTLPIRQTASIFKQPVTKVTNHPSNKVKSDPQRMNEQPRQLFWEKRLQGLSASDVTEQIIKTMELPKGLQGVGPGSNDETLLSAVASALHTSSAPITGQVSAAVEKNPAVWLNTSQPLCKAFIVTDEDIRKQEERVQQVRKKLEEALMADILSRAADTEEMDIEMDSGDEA
Casp6 inh: blocks human caspase-6 cleavage activity; actives 0.53% (n = 350,000); AID 686996; inhibition, % at 12.5 µM; purified caspase-6, Z-VEID-R110 cleavage fluorescence;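 active means mean inhibition across replicates at least about 35%, with every replicate also reaching that limit, limit read from the data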
Target sequence (P55212 24-179 limits assumed): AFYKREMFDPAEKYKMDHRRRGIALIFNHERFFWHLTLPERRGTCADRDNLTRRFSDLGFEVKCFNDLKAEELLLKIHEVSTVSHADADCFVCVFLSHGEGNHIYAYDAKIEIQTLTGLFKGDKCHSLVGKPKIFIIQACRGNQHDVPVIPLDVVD
Target sequence (P55212 194-293 limits assumed): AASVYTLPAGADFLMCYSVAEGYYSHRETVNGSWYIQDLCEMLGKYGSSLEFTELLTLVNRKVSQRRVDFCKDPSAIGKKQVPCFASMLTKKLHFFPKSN
LEDGF integ inh: blocks HIV-1 LEDGF/p75-dependent DNA integration; TR-FRET IN-LEDGF/p75 DNA integration, Eu/Cy5; inhibition, % at 3.7 µM; actives 0.64% (n = 370,000); AID 743269;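 active means inhibition above the screen-wide mean plus 3 SD, cut at about 13% in these data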;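 further: signal is the Cy5 over europium emission ratio at 671 and 618 nm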
UHRF1 MBD2 ctr: blocks human UHRF1 binding to methylated DNA. UHRF1 binding to methylated oligo, TR-FRET. inhibition, % at 4.4 µM. actives 0.75% (n = 370,000). AID 687016;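 further: UHRF1 SRA domain binding a hemimethylated CpG hairpin DNA probe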
UHRF1 DNA bind: inhibits human UHRF1 binding to methylated oligonucleotide, MBD2 counter-screen | shares compounds with MBD2 DNA inh | AID 720530 | actives 25% (n = 1,000) | TR-FRET | inhibition, % at 4.4 µM;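 further: UHRF1 SRA domain binding a labeled hemimethylated CpG hairpin DNA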
MBD2 DBD conf: MBD2-DBD methyl-DNA binding inhibition, TR-FRET confirmation. TR-FRET MBD2-DBD binding to methylated oligonucleotide. actives 26% (n = 1,000). inhibition, % at 4.4 µM. shares compounds with MBD2 DNA inh; in the data active means inhibition above about 14%
Each line names hits and unclear results; the compound was inactive in the other large screens (follow-up assays come after a bar, where shown). Rows were chosen to be rich in hits. Some 1.4% of all compounds tested hit in one or more screens of this group. Unless noted, no stated cut-off is given here; in the data, active means inhibition above about 21%; inactive means the rest.

CCOc1ccc(NC(=O)CN2CCCC2c2cccs2)cc1S(=O)(=O)N1CCCC1 (configuration not stated)	MBD2 DNA inh 42 | UHRF1 DNA bind inactive | MBD2 DBD conf inactive
Cc1ccccc1C(=O)NC(=S)NC1CCSC1=O (configuration not stated)	none (no result: Casp6 inh)
CCN(CC)CCNC(=O)c1ccc2c(c1NCCO)C(=O)c1ccccc1C2=O	MBD2 DNA inh 21.6, Casp6 inh 35.8 | UHRF1 DNA bind inactive | MBD2 DBD conf 29.8
COc1cc(/C=C(\C#N)C(=O)NCC2CCCO2)c([N+](=O)[O-])cc1OC (configuration not stated)	MBD2 DNA inh 14, UHRF1 MBD2 ctr 21 (no result: Casp6 inh) | UHRF1 DNA bind inactive | MBD2 DBD conf inactive
COC(=O)[C@]12C[C@H](CC(=O)NCCCN3CCCC3=O)C(=O)N(Cc3ccc(Cl)cc3Cl)C1=C[C@H](C1CCCC1)O[C@@H]2C	MBD2 DNA inh 14.9 (no result: Casp6 inh) | UHRF1 DNA bind inactive | MBD2 DBD conf inactive
O=C(N/N=C/c1ccc(Cl)cc1Cl)c1ccc(-n2cnnn2)cc1	none
CC=Cc1ccc2n(c1=O)C[C@H]1[C@H](CO)[C@@H](C(=O)NCc3ccncc3)N(Cc3ccncc3)[C@@H]21 (mixture of isomers)	none (no result: MBD2 DNA inh, LEDGF integ inh, UHRF1 MBD2 ctr)
O=C(CCCCn1c(=O)c2ccccc2n(Cc2ccccc2)c1=O)NC1CCN(Cc2ccccc2)CC1	MBD2 DNA inh 13, UHRF1 MBD2 ctr 27 | UHRF1 DNA bind inactive | MBD2 DBD conf inactive
Cc1ccc(SCCC(=O)Nc2ccccc2Br)cc1	none
c1ccc2c(c1)C1=NCCN1c1ccccc1-2	MBD2 DNA inh 26 | UHRF1 DNA bind inactive | MBD2 DBD conf 39
CSc1ccc(CN(C)CC(=O)NC(C)c2ccccc2)cc1 (configuration not stated)	MBD2 DNA inh 18.6 | UHRF1 DNA bind inactive | MBD2 DBD conf inactive
O=C(C[C@H]1CC[C@H](NS(=O)(=O)c2ccccc2)[C@@H](CO)O1)NCc1ccc(Cl)c(Cl)c1	none (no result: MBD2 DNA inh, LEDGF integ inh, UHRF1 MBD2 ctr)
Cc1ccc(NC(=O)C2(C)CCN2C(=O)CCC2CCCC2)cc1C (configuration not stated)	none
CC(C)NC(=O)N[C@H]1CC[C@H](CCNC(=O)C2CCOCC2)O[C@@H]1CO	none (no result: MBD2 DNA inh, LEDGF integ inh, UHRF1 MBD2 ctr)
Cc1cc(NC(=O)c2ccc3[nH]c(C)c(C)c3c2)ccn1	MBD2 DNA inh 14.1 | UHRF1 DNA bind inactive | MBD2 DBD conf inactive
COc1cc2c(cc1OC)CC(C(=O)NCc1ccccc1)NC2 (configuration not stated)	MBD2 DNA inh 17 | UHRF1 DNA bind inactive | MBD2 DBD conf inactive
CN(C)c1ncc(C2=C(Cl)C(=O)C(N3CCCC3)=C(Cl)C2=O)s1	MBD2 DNA inh 24, LEDGF integ inh 63, UHRF1 MBD2 ctr 73 (no result: Casp6 inh) | UHRF1 DNA bind 36 | MBD2 DBD conf 24
COc1ccccc1CNC(=O)C[C@H]1CC[C@H]2[C@H](COc3ccc(NS(=O)(=O)c4ccc(C)cc4)cc3C(=O)N2C)O1	MBD2 DNA inh 18 | UHRF1 DNA bind inactive | MBD2 DBD conf inactive
O=S1(=O)CC(N2CCN(CCO)CC2)CN1Cc1cn(Cc2ccc(C(F)(F)F)cc2)nn1 (configuration not stated)	MBD2 DNA inh 14 | UHRF1 DNA bind inactive | MBD2 DBD conf inactive
c1ccc(SC23CC4CC(CC(C4)C2)C3)nc1	MBD2 DNA inh 13 | UHRF1 DNA bind inactive | MBD2 DBD conf inactive
COc1cccc(CNC(=O)CCCn2ccc3cc(S(=O)(=O)N4CCCC4)ccc32)c1	none
CC(=O)c1cccc(OCC(=O)N(C)CC(=O)NCc2ccco2)c1	MBD2 DNA inh 22, Casp6 inh 49, LEDGF integ inh 30, UHRF1 MBD2 ctr 49 | UHRF1 DNA bind 43 | MBD2 DBD conf 18
C[C@@H]1CN([C@H](C)CO)C(=O)Cc2cc(NC(=O)c3ccncc3)ccc2O[C@H]1CN(C)C	none (no result: MBD2 DNA inh, LEDGF integ inh, UHRF1 MBD2 ctr)
O=C(C[C@@H]1C=C[C@@H](NC(=O)CN2CCOCC2)[C@H](CO)O1)NCCc1ccncc1	none (no result: MBD2 DNA inh, LEDGF integ inh, UHRF1 MBD2 ctr)
COc1cccc(NC(=O)CCC2CCN(C(=O)c3cccc(NC(C)=O)c3)CC2)c1	MBD2 DNA inh 35.8 | UHRF1 DNA bind inactive | MBD2 DBD conf inactive
Cc1ccc(S(=O)(=O)N[C@H]2CC[C@H](CC(=O)N3CCC(Cc4ccccc4)CC3)O[C@H]2CO)cc1	none (no result: MBD2 DNA inh, LEDGF integ inh, UHRF1 MBD2 ctr)
CCC(=O)N[C@H]1CC[C@H](CC(=O)OC)O[C@@H]1CO	none (no result: MBD2 DNA inh, LEDGF integ inh, UHRF1 MBD2 ctr)
COc1ccc2c3c(n(C)c2c1)[C@@H](CO)N(C)CC31CCN(C(=O)NC(C)C)CC1	none (no result: MBD2 DNA inh, LEDGF integ inh, UHRF1 MBD2 ctr)
CCCc1nc2ccc(Cl)cn2c1Cc1ccccc1	MBD2 DNA inh 18, UHRF1 MBD2 ctr 23 | UHRF1 DNA bind inactive | MBD2 DBD conf inactive
CO[C@H]1CN(C)C(=O)c2cc(NC(=O)c3ccccc3F)ccc2OC[C@H](C)NC[C@@H]1C	none (no result: MBD2 DNA inh, LEDGF integ inh, UHRF1 MBD2 ctr)
CCCCCC1NC(=O)NC1CCCCCC(=O)O (configuration not stated)	none (no result: Casp6 inh)
O=C1c2ccc(Oc3cccc([N+](=O)[O-])c3)cc2C(=O)N1c1ccccn1	none
COc1ccc(CN(C)C[C@@H]2Oc3ccc(NC(=O)C4CC4)cc3C(=O)N([C@@H](C)CO)C[C@@H]2C)cc1	none (no result: MBD2 DNA inh, LEDGF integ inh, UHRF1 MBD2 ctr)
O=C(O)c1cc(N2C(=O)CCC2=O)ccc1Cl	MBD2 DNA inh 15 | UHRF1 DNA bind inactive | MBD2 DBD conf inactive
O=S(=O)(Nc1cccc(S(=O)(=O)N2CCCC2)c1)c1ccc(Br)cc1	none
O=C(O)c1ccc(CNCc2cccc(OCc3ccc(F)cc3)c2)cc1	none
COc1ccc(-c2nn(C)c3sc(C(=O)NCCN(C)C)cc23)cc1OC	MBD2 DNA inh 18.0, UHRF1 MBD2 ctr 27.7 | UHRF1 DNA bind 29.3 | MBD2 DBD conf 24.8
Cc1ccc(-c2c(C)c(-c3ccc(F)cc3)nc(N)c2C#N)o1	MBD2 DNA inh 19 (no result: Casp6 inh) | UHRF1 DNA bind inactive | MBD2 DBD conf inactive
Cc1[nH]ncc1Nc1ccccc1C(C)C	none
CC(C)CC#Cc1cnc2c(c1)C(=O)N([C@@H](C)CO)C[C@H](C)[C@@H](CN(C)Cc1ccccc1F)O2	none (no result: MBD2 DNA inh, LEDGF integ inh, UHRF1 MBD2 ctr)
COC(=O)C1=C(CCc2ccccc2)NC(=O)NC1c1ccc(C#N)cc1 (configuration not stated)	none
O=C1COc2ccc(C(=O)COC(=O)/C=C/c3ccc(Br)o3)cc2N1	MBD2 DNA inh 19, LEDGF integ inh 24, UHRF1 MBD2 ctr 46 | UHRF1 DNA bind 44 | MBD2 DBD conf 32
O=C(C[C@@H]1C[C@H]2c3cc(NS(=O)(=O)c4ccc(F)cc4)ccc3O[C@H]2[C@H](CO)O1)NCc1ccc(Oc2ccccc2)cc1	none (no result: MBD2 DNA inh, LEDGF integ inh, UHRF1 MBD2 ctr)
Cc1nn2c(-c3ccc(S(=O)(=O)N4CCN(CCO)CC4)o3)nnc2c2ccccc12	MBD2 DNA inh 16 | UHRF1 DNA bind inactive | MBD2 DBD conf inactive

Source: PubChem (several laboratories)
